This is one part of a sample in which the strongest signals are shown more often than they occur.
Experiments:
Assay in all cases: glycan array binding signal (z-score within array); higher = stronger binding
[1] = test system: GlcNAc(b1-4)GlcNAc(b1-4)GlcNAc(b1-4)GlcNAc(b1-4)GlcNAc(b1-4)GlcNAc; conditions: glycan notation: IUPAC condensed, linker removed
Summary of the method: (§1)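 Glycan array binding is given as a within-array Z-score, which can be read as non-binding when negative. The arrays, 3228 of them, came from the Consortium for Functional Glycomics database and were retained only where the protein sequence was available. Z-scores were averaged across arrays of the same protein sequence at different concentrations or buffers and across linkers.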

[2] = test system: GlcNAc(b1-6)Gal(b1-4)GlcNAc; conditions: glycan notation: IUPAC condensed, linker removed
Summary of the method: as §1

GlcNAc3Prop(b1-4)GlcNAc = conditions: glycan notation: IUPAC condensed, linker removed
Summary of the method: as §1

[3] = test system: GlcNAc6S(b1-3)Gal(b1-4)GlcNAc; conditions: glycan notation: IUPAC condensed, linker removed
Summary of the method: as §1

Kdn(a2-6)Gal(b1-4)GlcNAc = conditions: glycan notation: IUPAC condensed, linker removed
Summary of the method: as §1

Kdn(a2-3)Gal(b1-3)GlcNAc = conditions: glycan notation: IUPAC condensed, linker removed
Summary of the method: as §1

[4] = test system: GlcNAc(b1-4)GlcNAc(b1-4)GlcNAc(b1-4)GlcNAc(b1-4)GlcNAc; conditions: glycan notation: IUPAC condensed, linker removed
Summary of the method: as §1

Kdn(a2-3)Gal(b1-4)GlcNAc = conditions: glycan notation: IUPAC condensed, linker removed
Summary of the method: as §1

[5] = test system: Kdn(a2-3)Gal(b1-4)[Fuc(a1-3)]GlcNAc; conditions: glycan notation: IUPAC condensed, linker removed
Summary of the method: as §1

GlcNAc(b1-6)GalNAc = conditions: glycan notation: IUPAC condensed, linker removed
Summary of the method: as §1

[6] = test system: GlcNAc(b1-4)[GlcNAc(b1-6)]GalNAc; conditions: glycan notation: IUPAC condensed, linker removed
Summary of the method: as §1

Man(a1-2)Man(a1-3)Man = conditions: glycan notation: IUPAC condensed, linker removed
Summary of the method: as §1

[7] = test system: GlcNAc(b1-3)[GlcNAc(b1-4)][GlcNAc(b1-6)]GlcNAc; conditions: glycan notation: IUPAC condensed, linker removed
Summary of the method: as §1

[8] = test system: Man(a1-2)Man(a1-2)Man(a1-3)Man; conditions: glycan notation: IUPAC condensed, linker removed
Summary of the method: as §1

[9] = test system: Man(a1-2)Man(a1-2)Man(a1-3)[Man(a1-2)Man(a1-6)[Man(a1-3)]Man(a1-6)]Man(b1-4)GlcNAc(b1-4)GlcNAc; conditions: glycan notation: IUPAC condensed, linker removed; mutation: D138V, E140I
Summary of the method: as §1

[10] = test system: Man(a1-2)Man(a1-2)Man(a1-3)[Man(a1-2)Man(a1-3)[Man(a1-2)Man(a1-6)]Man(a1-6)]Man(b1-4)GlcNAc(b1-4)GlcNAc; conditions: glycan notation: IUPAC condensed, linker removed
Summary of the method: as §1

[11] = test system: GlcNAc(b1-3)[GlcNAc(b1-6)]Gal(b1-4)GlcNAc; conditions: glycan notation: IUPAC condensed, linker removed
Summary of the method: as §1

[12] = test system: Man(a1-2)Man(a1-2)Man(a1-6)[Man(a1-3)]Man; conditions: glycan notation: IUPAC condensed, linker removed
Summary of the method: as §1

[13] = test system: Man(a1-2)Man(a1-3)[Man(a1-2)Man(a1-6)]Man(a1-6)[Man(a1-2)Man(a1-2)Man(a1-3)]Man(b1-4)GlcNAc(b1-4)GlcNAc; conditions: glycan notation: IUPAC condensed, linker removed
Summary of the method: as §1

[14] = test system: Man(a1-2)Man(a1-3)[Man(a1-2)Man(a1-6)]Man(a1-6)[Man(a1-2)Man(a1-2)Man(a1-3)]Man; conditions: glycan notation: IUPAC condensed, linker removed
Summary of the method: as §1

CHI3L1 (Homo sapiens), P36222, sequence (P36222 whole entry): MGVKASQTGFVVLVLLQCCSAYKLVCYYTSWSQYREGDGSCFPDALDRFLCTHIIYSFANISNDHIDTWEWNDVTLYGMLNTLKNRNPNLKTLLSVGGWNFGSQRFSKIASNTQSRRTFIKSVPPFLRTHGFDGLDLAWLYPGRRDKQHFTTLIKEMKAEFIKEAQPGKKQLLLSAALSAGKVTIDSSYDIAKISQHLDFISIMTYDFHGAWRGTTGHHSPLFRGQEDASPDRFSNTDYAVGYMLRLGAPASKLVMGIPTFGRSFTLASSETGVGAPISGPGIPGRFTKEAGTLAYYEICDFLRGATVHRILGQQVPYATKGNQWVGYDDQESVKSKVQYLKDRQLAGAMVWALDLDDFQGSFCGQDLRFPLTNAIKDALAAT
CHT (Homo sapiens), sequence (chain, as listed by the source): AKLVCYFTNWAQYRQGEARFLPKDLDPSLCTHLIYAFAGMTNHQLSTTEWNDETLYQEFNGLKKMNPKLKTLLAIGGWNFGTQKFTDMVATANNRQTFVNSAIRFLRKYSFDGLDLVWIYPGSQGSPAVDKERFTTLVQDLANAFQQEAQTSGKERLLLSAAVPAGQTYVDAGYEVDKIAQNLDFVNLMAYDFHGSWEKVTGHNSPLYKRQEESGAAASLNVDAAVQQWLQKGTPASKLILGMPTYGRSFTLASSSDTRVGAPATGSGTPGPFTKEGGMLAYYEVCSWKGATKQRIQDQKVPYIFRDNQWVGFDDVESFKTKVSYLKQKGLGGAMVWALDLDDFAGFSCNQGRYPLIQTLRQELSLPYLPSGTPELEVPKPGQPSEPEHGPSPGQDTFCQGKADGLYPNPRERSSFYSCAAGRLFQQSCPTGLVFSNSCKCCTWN
Avaren (Actinomycete K97), sequence (chain, as listed by the source): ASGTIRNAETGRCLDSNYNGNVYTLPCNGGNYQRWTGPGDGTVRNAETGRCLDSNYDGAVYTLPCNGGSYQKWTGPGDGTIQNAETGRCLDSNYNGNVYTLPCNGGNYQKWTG
PILRb (Mus musculus), Q2YSF2, sequence (Q2YSF2 entry or part of it): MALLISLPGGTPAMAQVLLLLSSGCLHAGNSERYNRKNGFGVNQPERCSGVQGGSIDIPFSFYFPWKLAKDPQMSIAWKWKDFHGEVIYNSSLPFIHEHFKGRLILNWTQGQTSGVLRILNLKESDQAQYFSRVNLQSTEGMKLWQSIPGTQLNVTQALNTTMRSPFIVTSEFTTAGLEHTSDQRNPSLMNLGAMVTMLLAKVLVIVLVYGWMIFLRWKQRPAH
PILRa (Mus musculus), Q2YSF3, sequence (Q2YSF3 entry or part of it): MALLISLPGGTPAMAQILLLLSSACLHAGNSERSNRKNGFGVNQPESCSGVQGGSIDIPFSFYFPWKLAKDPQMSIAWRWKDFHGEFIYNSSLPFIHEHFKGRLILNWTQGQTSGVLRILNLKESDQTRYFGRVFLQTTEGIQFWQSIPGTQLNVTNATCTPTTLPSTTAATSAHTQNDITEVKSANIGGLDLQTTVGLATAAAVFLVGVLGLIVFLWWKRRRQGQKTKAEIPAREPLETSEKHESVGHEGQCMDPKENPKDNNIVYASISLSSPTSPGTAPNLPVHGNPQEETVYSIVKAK
SRLC (Mus musculus), Q8VIF6, sequence (Q8VIF6 other isoform, or with tags, fused parts or gaps): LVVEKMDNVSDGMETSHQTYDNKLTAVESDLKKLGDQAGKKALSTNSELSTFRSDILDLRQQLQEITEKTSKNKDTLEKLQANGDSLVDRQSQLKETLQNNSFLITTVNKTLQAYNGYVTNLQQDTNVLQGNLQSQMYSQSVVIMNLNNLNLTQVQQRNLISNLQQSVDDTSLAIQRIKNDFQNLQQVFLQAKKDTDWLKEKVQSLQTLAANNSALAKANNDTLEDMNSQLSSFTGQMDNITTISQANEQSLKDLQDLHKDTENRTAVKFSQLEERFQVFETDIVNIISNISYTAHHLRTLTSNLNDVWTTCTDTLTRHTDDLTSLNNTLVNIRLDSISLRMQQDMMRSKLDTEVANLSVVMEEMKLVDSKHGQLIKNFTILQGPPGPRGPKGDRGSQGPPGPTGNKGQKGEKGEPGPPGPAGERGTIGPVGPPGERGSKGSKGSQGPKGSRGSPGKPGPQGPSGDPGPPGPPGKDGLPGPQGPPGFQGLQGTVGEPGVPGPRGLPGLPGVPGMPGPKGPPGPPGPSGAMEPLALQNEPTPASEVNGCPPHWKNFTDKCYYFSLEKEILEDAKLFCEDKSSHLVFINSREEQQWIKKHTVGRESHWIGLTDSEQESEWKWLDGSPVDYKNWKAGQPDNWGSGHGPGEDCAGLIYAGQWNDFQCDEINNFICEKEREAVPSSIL
C3b (Homo sapiens), P01024, sequence (P01024 23-667): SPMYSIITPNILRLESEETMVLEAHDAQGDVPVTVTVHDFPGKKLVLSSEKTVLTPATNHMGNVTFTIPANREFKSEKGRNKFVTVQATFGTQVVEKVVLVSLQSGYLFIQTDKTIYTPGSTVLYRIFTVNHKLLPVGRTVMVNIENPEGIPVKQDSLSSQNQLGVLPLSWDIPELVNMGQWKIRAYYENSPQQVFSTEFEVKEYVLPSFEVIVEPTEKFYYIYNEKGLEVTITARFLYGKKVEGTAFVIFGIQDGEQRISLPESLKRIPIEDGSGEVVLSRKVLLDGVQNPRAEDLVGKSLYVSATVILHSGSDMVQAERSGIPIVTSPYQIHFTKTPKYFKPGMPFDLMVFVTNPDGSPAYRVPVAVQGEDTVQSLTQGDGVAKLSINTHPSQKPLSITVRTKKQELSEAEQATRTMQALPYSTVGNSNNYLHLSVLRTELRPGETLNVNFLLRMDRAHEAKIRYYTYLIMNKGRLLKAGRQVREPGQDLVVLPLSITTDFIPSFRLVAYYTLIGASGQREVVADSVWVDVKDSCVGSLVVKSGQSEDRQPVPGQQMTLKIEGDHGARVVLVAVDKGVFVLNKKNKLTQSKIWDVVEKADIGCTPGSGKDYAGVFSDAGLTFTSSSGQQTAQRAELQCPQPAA
wLAT-1A (Homo sapiens), Q01650, sequence (Q01650 whole entry): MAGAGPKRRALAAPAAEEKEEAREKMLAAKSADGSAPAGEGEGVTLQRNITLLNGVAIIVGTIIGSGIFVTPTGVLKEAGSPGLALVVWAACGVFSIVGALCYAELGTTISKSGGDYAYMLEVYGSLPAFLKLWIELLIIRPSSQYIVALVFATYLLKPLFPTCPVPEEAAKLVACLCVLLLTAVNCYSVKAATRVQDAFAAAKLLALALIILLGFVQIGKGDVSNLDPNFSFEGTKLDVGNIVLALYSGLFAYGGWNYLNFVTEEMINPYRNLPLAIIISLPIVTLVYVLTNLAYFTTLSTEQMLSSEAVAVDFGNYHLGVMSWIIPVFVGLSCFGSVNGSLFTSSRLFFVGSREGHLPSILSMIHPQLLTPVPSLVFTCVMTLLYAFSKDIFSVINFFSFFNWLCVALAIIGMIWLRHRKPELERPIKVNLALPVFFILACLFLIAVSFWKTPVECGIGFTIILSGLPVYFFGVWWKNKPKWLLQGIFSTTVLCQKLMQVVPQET
Aggrecan (Rattus norvegicus), NP_071526, sequence (chain, as listed by the source): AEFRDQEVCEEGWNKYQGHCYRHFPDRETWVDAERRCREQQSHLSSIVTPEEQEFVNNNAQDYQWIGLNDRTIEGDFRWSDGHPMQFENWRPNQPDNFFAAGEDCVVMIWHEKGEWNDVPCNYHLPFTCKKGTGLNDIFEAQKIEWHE
Neurocan (Homo sapiens), O14594, sequence (O14594 other isoform, or with tags, fused parts or gaps): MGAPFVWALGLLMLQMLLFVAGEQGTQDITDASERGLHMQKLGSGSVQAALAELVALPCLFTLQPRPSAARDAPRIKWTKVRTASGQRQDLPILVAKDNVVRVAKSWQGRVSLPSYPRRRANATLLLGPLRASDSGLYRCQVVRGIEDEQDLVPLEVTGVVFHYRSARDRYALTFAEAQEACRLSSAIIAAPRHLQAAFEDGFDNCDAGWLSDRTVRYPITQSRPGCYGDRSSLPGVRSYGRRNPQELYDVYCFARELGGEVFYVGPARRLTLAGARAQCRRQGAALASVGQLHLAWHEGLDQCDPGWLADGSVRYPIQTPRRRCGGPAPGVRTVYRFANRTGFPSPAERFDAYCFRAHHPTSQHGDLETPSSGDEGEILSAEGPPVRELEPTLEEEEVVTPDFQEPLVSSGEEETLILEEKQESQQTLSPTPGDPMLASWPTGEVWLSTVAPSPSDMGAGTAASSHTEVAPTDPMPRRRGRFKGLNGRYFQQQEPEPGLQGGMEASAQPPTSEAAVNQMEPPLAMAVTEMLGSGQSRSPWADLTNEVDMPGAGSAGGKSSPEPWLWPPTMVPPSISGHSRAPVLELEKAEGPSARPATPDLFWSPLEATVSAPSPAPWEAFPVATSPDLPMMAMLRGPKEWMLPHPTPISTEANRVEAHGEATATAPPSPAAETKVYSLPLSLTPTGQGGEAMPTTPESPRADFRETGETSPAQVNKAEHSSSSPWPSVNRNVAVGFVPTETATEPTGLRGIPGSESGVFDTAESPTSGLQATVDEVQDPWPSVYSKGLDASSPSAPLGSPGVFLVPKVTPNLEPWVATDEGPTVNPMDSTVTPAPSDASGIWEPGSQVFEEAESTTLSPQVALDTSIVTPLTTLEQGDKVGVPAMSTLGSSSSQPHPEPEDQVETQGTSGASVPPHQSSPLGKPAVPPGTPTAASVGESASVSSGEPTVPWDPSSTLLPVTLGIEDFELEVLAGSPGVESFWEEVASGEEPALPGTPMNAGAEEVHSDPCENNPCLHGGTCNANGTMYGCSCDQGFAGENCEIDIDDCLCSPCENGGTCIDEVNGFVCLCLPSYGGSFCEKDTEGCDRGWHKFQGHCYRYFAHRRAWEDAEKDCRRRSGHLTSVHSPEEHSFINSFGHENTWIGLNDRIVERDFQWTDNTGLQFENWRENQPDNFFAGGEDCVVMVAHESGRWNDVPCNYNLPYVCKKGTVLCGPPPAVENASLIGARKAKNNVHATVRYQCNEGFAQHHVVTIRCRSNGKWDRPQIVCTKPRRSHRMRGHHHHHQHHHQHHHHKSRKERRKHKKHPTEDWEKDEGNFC
Regenerating Gene IV (Homo sapiens), Q9BYZ8, sequence (Q9BYZ8 whole entry, looked up): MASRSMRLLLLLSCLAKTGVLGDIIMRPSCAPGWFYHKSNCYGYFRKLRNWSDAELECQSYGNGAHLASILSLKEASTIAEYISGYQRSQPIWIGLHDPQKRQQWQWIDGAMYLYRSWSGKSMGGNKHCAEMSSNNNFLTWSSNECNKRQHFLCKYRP

## MpAFP RI GFP (Marinomonas primoryensis)
[1]
  glycan array binding signal (z-score): -0.527

## PILRa (Mus musculus), Q2YSF3
[2]
  glycan array binding signal (z-score): -0.314
GlcNAc3Prop(b1-4)GlcNAc
  glycan array binding signal (z-score): -0.331
[3]
  glycan array binding signal (z-score): 0.098
Kdn(a2-6)Gal(b1-4)GlcNAc
  glycan array binding signal (z-score): -0.059

## HARE (Homo sapiens), Q8WWQ8
Kdn(a2-3)Gal(b1-3)GlcNAc
  glycan array binding signal (z-score): -0.646

## CHI3L1 (Homo sapiens), P36222
[1]
  glycan array binding signal (z-score): 15.6
[4]
  glycan array binding signal (z-score): 14.5
GlcNAc3Prop(b1-4)GlcNAc
  glycan array binding signal (z-score): -0.044
Kdn(a2-3)Gal(b1-4)GlcNAc
  glycan array binding signal (z-score): -0.144
[5]
  glycan array binding signal (z-score): 0.381

## PILRb (Mus musculus), Q2YSF2
[4]
  glycan array binding signal (z-score): -0.432
GlcNAc(b1-6)GalNAc
  glycan array binding signal (z-score): -0.025
[5]
  glycan array binding signal (z-score): 0.391

## Regenerating Gene IV (Homo sapiens), Q9BYZ8
GlcNAc3Prop(b1-4)GlcNAc
  glycan array binding signal (z-score): -0.463

## Siglec-8 (Homo sapiens), Q9NYZ4
[4]
  glycan array binding signal (z-score): -0.111
[6]; mutation: R125K
  glycan array binding signal (z-score): -0.467
Man(a1-2)Man(a1-3)Man
  glycan array binding signal (z-score): -0.003

## Neurocan (Homo sapiens), O14594
[4]
  glycan array binding signal (z-score): -0.99

## C3b (Homo sapiens), P01024
[7]
  glycan array binding signal (z-score): 7.72
[6]
  glycan array binding signal (z-score): 2.75
Kdn(a2-3)Gal(b1-4)GlcNAc
  glycan array binding signal (z-score): -0.561
[8]
  glycan array binding signal (z-score): 0.007

## CHT (Homo sapiens)
[1]; mutation: D138V, E140I
  glycan array binding signal (z-score): 11.9
[4]; mutation: D138V, E140I
  glycan array binding signal (z-score): 8.66
Kdn(a2-3)Gal(b1-3)GlcNAc; mutation: D138V, E140I
  glycan array binding signal (z-score): -0.105
[9]
  glycan array binding signal (z-score): -0.189

## SRLC (Mus musculus), Q8VIF6
Kdn(a2-3)Gal(b1-3)GlcNAc
  glycan array binding signal (z-score): -0.229
[8]
  glycan array binding signal (z-score): -0.206
[10]
  glycan array binding signal (z-score): -0.241

## wLAT-1A (Homo sapiens), Q01650
GlcNAc(b1-6)GalNAc
  glycan array binding signal (z-score): 0.369
GlcNAc3Prop(b1-4)GlcNAc
  glycan array binding signal (z-score): 0.213

## Avaren (Actinomycete K97)
[11]
  glycan array binding signal (z-score): -0.108
GlcNAc(b1-6)GalNAc
  glycan array binding signal (z-score): -0.119
[8]
  glycan array binding signal (z-score): 2.52
[12]
  glycan array binding signal (z-score): 14.7
[13]
  glycan array binding signal (z-score): 1.26
[14]
  glycan array binding signal (z-score): 11.2

## Aggrecan (Rattus norvegicus), NP_071526
[6]
  glycan array binding signal (z-score): 0.018
[13]
  glycan array binding signal (z-score): 0.607

From the supplement of paper PMC8728848
